Assay outcomes (PubChem)
Rows were chosen to be rich in hits. Some 4.1% of all compounds tested hit in one or more screens of this group.
ssDAF12 agonist – activates DAF-12 receptor from parasite S. stercoralis. HEK293 ssDAF-12/GRIP1 lit1-tk-luc reporter, luminescence; % of 3 µM dafachronic acid response. AID 652126. 1% of 370,000 active. activation, % at 6.8 µM;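 active = activation above the mean over all tested compounds plus 3 SD, cut at about 0.9% in these data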;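 note: 0% = DMSO-only wells and 100% = 3 µM delta7-dafachronic acid wells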
DAX1 inh-1 – blocks DAX1 repression of SF-1 activated StAR promoter; 1.1% of 370,000 active; inhibition, % at 6.8 µM; HEK293T StAR-luciferase reporter, SF-1/DAX-1 repression relief;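 active = inhibition above the mean over all tested compounds plus 3 SD, cut at about 3.6% in these data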;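 note: 0% = DAX-1 cells with DMSO and 100% = cells lacking DAX-1 with DMSO; higher inhibition means more luminescence from relief of DAX-1 repression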
DAX1 inh-2 – NR0B1 (DAX1) inhibition. inhibition, % at 6.75 µM. 0.99% of 340,000 active. HEK293 Gal4-DAX1 luciferase reporter, luminescence;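 active = inhibition above the mean over all tested compounds plus 3 SD, cut at about 4.2% in these data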;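 note: 0% = DAX1-transfected cells with DMSO and 100% = empty-vector control cells with DMSO; inhibition shows as a rise in luminescence from relieved DAX1 repression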
hcDAF-12 act – H. contortus DAF-12 activation, primary screen | AID 652067 | HEK293 hcDAF-12 lit1-tk-luc reporter, luminescence; 0% DMSO, 100% Δ7-dafachronic acid | 1.4% of 370,000 active | activation, % at 6.8 µM;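 active = activation above the mean of all tested compounds plus 3 SD, cut at about 5.5% in these data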;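 note: 100% = response to 3 µM Δ7-dafachronic acid high control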
hgDAF12 agonist – hgDAF-12 agonism, primary luciferase screen; HEK293 GAL4-hgDAF12 UAS-luciferase reporter, agonist luminescence; normalized to butyrate control; activation, % at 6.8 µM; 1.8% of 370,000 active; AID 687014;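 active = activation above a cutoff set at the mean of all screened compounds plus 3 SD, cut at about 10% in these data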;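 note: 0% = DMSO wells and 100% = sodium butyrate wells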
DAX1 inh confirm – NR0B1 (human) inhibition, confirmation. AID 652134. 87% of 2,400 active. HEK293T StAR-promoter luciferase reporter, SF-1/DAX-1 repression. inhibition, % at 6.8 µM. shares compounds with DAX1 inh-1;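 active = inhibition above the average of every tested compound plus 3 SD, cut at about 3.8% in these data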;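 note: 0% = DAX-1 cells with DMSO and 100% = no DAX-1 control cells with DMSO; active compounds raise luminescence by relieving repression of the StAR reporter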
Target sequence (P51843 whole entry, looked up): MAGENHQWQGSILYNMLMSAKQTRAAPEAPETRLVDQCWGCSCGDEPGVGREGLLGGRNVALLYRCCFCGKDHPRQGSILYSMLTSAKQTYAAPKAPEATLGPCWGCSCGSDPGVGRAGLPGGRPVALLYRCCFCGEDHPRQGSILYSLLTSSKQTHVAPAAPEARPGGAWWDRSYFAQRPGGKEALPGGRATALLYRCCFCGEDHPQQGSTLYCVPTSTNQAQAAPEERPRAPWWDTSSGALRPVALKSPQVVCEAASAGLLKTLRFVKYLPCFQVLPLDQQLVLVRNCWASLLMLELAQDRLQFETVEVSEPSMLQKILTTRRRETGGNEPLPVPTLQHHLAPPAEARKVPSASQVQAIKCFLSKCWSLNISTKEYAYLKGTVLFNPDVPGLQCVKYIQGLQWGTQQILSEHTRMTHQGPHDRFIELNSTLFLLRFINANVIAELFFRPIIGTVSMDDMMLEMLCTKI
SF1 AF2mut Luc – counter-screen for DAX1 inhibitors: nonselective inhibitors with SF-1 AF2 mutant. shares compounds with DAX1 inh-1. HEK293 StAR-luciferase, luminescence. inhibition, % at 6.8 µM. 78% of 2,400 active;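 active = inhibition above the mean of all tested compounds plus 3 SD, cut at about 3% in these data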;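 note: 0% = DAX-1 transfected cells with DMSO and 100% = cells without DAX-1 with DMSO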
Numbers without * were called inactive; · = no result given.

SMILES | ssDAF12 agonist | DAX1 inh-1 | DAX1 inh-2 | hcDAF-12 act | hgDAF12 agonist | DAX1 inh confirm | SF1 AF2mut Luc
COc1ccc(OC)c(CN2C(=O)CSCC2(C)c2nnnn2C2CCCC2)c1 (stereo unspecified) | -1 | -1 | · | 0 | 0 | · | ·
O=c1c(Br)c(N2CCCCC2)cnn1-c1ccccc1 | -1 | 4.6* | 4.5* | 3 | 13* | 10* | 8.3*
Cc1nc2cc(NC(=O)Nc3nccs3)ccc2n1C | 0 | 4.6* | 1 | 4 | 11* | 15* | 8.5*
COC(=O)c1cc2c(c3c4cc(OC)ccc4n(S(=O)(=O)c4cccc(C)c4)c13)C(=O)N(C)C2 | -1 | -1 | · | 0 | 0 | · | ·
O=C(NCC1(N2CCCCC2)CCCCC1)c1ccc(NS(=O)(=O)c2ccccc2)cc1 | 0 | 8.9* | 3 | 1 | 4 | 9.0* | 5.6*
O=C(NCCc1ccc(Cl)cc1)c1ccc2nccnc2c1 | 0 | 5.4* | 2 | 4 | 8 | 8.2* | 7.9*
CC(C)CNc1cccc2c1S(=O)(=O)N(Cc1cn(Cc3cccc(F)c3)nn1)Cc1ccccc1O2 | -1 | 0 | · | -1 | -2 | · | ·
CCOC(=O)[C@]12CCCCC/C=C\1N(CCc1ccc(Cl)cc1)C(=O)[C@H]2CC(=O)NCc1cccc2ccccc12 | -1 | -1 | · | -1 | 1 | · | ·
C/C(=N\NC(=O)c1ccc(CN(C)S(=O)(=O)c2ccc(C)cc2)cc1)c1ccc(OC(F)F)cc1 | -2 | -1 | 0 | 0 | 2 | · | ·
CCOC(=O)[C@@]12CN(C(=O)OC(C)(C)C)CC=C1N(Cc1ccc(OC)cc1)C(=O)[C@H]2CC(=O)NCc1cccs1 | -1 | -1 | · | -1 | -2 | · | ·
COC(=O)C1=C(C)N(Cc2ccc(C(F)(F)F)cc2)C(=NCc2ccc3c(c2)OCO3)NC1c1ccccc1C(F)(F)F (stereo unspecified) | -1 | 0 | · | -1 | 0 | · | ·
Cc1ccc(-n2c(SCc3cccc4ccccc34)nnc2-c2ccccn2)cc1 | -2 | -1 | · | -1 | -3 | · | ·
O=C(NCc1ccc(C(=O)N2CCCC2)cc1)c1cccc(Br)c1 | -1 | 0 | · | 1 | 1 | · | ·
CSc1ccccc1NC(=O)c1cc(C)on1 | -1 | 0 | -1 | 0 | 1 | · | ·
Cc1nc2ccc(NC(=O)c3ccc(Br)o3)cc2s1 | -2 | 6.2* | 2 | 1 | 5 | 14* | 7.6*
CCOC(=O)C1C[C@@H](O)C=CC1=O (stereo partly specified) | -1 | · | · | -1 | 2 | · | ·
O=C(Nc1ccc(F)c(Cl)c1)N1CCCCCC1 | 0 | 4.7* | 1 | 1 | 5 | 5.2* | 5.8*
O=C(COc1ccc(F)cc1)Nc1ccc2c(c1)OCCO2 | -1 | 5.0* | 1 | 4 | 10 | 4.2* | 3
CC(C)c1ccc(NC(=O)c2ccc3snnc3c2)cc1 | 0 | 5.0* | 1 | 5 | 12* | 3 | 1
COc1ccc(CNc2nc3ccccc3s2)cc1OC | -1 | 0 | -1 | 1 | 2 | · | ·
c1ccc(Cn2ccc3ccc(-c4ccc5ccn(Cc6cccc(-c7cccs7)c6)c5c4)cc32)cc1 | -1 | -1 | · | -1 | -2 | · | ·
CC(=O)c1sc(Nc2ccc(Oc3ccccc3)cc2)nc1C | 0 | 9.2* | · | 0 | 9 | 3.9* | 0
COc1cc(NC(=O)C/C(C)=N/NC(=O)Cc2ccccc2)c(OC)cc1Cl | -1 | -1 | -1 | 4 | 1 | · | ·
COc1cccc(N(C)C(=O)[C@@H](C2CC2)[C@@H](O)c2ccc(Cl)cc2)c1 | -1 | -1 | · | 1 | 0 | · | ·
Cc1ccc2nc(-c3ccccn3)c(N)n2c1 | 1 | 5.4* | · | 5 | 11* | 15* | 6.8*
SMILES | ssDAF12 agonist | DAX1 inh-1 | DAX1 inh-2 | hcDAF-12 act | hgDAF12 agonist | DAX1 inh confirm | SF1 AF2mut Luc
Cc1c(C(=O)NCCCN2CCCCC2)oc2ccc3c(c12)C(O)CC1(CCCCC1)O3 (stereo unspecified) | -1 | 5.7* | 0 | -1 | 0 | 1 | -1
O=C(CSc1nnc(NC(=O)c2ccccc2)s1)NCC1CCCO1 (stereo unspecified) | 0 | 6.2* | 0 | 2 | 7 | 4.2* | 4.3*
O=C1CCc2cc(S(=O)(=O)N3CCN(c4ccccc4Cl)CC3)ccc2N1 | -1 | -1 | · | -3 | 0 | · | ·
O=C1CCNc2c(Cl)cc(Cl)cc21 | -1 | 0 | 5.0* | -1 | -1 | · | ·
O=C(Nc1ccc(F)cc1)OCc1cn(Cc2cccc(F)c2F)nn1 | 0 | -1 | · | 1 | 0 | · | ·
CCC(=O)N1CCc2cc(Br)c(S(=O)(=O)NCc3ccccc3OC)cc21 | -1 | -1 | · | -1 | 4 | · | ·
Nc1nc2c(C(=O)N3CCCC3)nnn2c2ccccc12 | -1 | 4.7* | · | 3 | 11* | 9.2* | 4.8*
Cc1ccsc1/C=N/NC(=O)CNC(=O)c1ccccc1 | -1 | 0 | 0 | 0 | 2 | · | ·
C=CCN(CC=C)C(=S)NC(=O)/C=C/c1ccc(OC)cc1 | 1.4* | 0 | -1 | 0 | 0 | · | ·
CC(C)N1CCCCC(NC(=O)c2ccc(F)c(F)c2)C1=O (stereo unspecified) | -1 | 0 | · | -2 | 3 | · | ·
Cc1c(NC(=O)COC(=O)c2ccccc2Cl)c(=O)n(-c2ccccc2)n1C | -1 | -1 | 0 | -2 | 2 | · | ·
Cc1ccc(NC(=O)c2ccco2)nc1 | 0 | 8.0* | 3 | 4 | 12* | 8.7* | 6.8*
O=C(CSc1nc2[nH]c(=O)cc(O)c2s1)Nc1ccc(Br)cc1 | -1 | 8.7* | 1 | 0 | 0 | 0 | 0
O=C(CCN1C(=O)/C(=C\C=C\c2ccccc2)SC1=S)Nc1cccc(C(=O)O)c1 | -1 | 4.9* | 2 | 0 | 2 | 6.2* | 2
Brc1ccc2[nH]c3c(c2c1)CCC3 | -2 | 0 | 0 | -2 | -4 | · | ·
CCOC(=O)N[C@H](C(=O)N1CCC[C@H]1C(=O)NC1CCCC1)C1CCCCC1 | -1 | 0 | · | -2 | 0 | · | ·
Cc1cccc(C)c1NC(=O)[C@@H]1CC(=O)O[C@@H]1c1ccccc1 | -1 | -1 | · | 0 | -2 | · | ·
Cc1c(C(=O)N2CCCCC2)oc2ccc(Br)cc12 | 1 | 5.5* | 0 | 1 | 11* | 5.8* | 4.0*
O=C(CC1SC(N2CCCCC2)=NC1=O)Nc1cccc(C(=O)Nc2ncccc2O)c1 (stereo unspecified) | 0 | 7.9* | 1 | 3 | 11* | 9.7* | 9.1*
